Most compounds without a hit are left out; they make up all but 2.9% or so of the library.
FH mod – Identification of activators of human fumarate hydratase by quantitative high-throughput screening | Potency, µM (highest dose often 79.9 µM), inactives show top-dose activity change, negative = inhibition, usual class: inhibitors | Fumarate hydratase, mitochondrial (Homo sapiens), P07954 | FH coupled MDH/diaphorase resazurin fluorescence, 15 min | AID 1347055, 2019 | 54,000 compounds, 0.22% hits; note: potency is the fitted concentration of half-maximal effect; % is set by controls: 0 for no effect and ±100 for the full control effect; the screen sought activators but most active calls are inhibition curves; nearly all actives have a fitted effect of over 45% in size
GALC G270D act – A Novel Cell-Based Assay to Identify Small Molecules for B -Galactocerebrosidase; 45,000 compounds, 0.1% hits; P54803; Potency, µM (series often up to 57.5 µM), actives largely listed as activators; 145M-Twi-hGALC-G270D cells (Twitcher mouse brain line with human GALC G270D), HMU-beta-Gal fluorescence, 48 h; note: potency is the fitted concentration of half-maximal effect; 0% is about no effect; nearly all actives have a fitted effect of over 65% in size
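Fluorescence readout: HMU-β-gal cleavage by mutant GALC (0.1 mM final, citrate/phosphate pH 5.2 with 1 mg/mL taurocholate), stopped with carbonate/bicarbonate plus Triton X-100. Cells: murine Twitcher 145M-Twi expressing human G270D GALC; qHTS for activators.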
OvCa metastasis – Primary qHTS assay for Inhibitors of ovarian cancer metastasis using an organotypic tumor microenvironment (TME) model. SKOV3ip1-GFP adhesion/invasion on 3D omental model, fluorescence. Potency, µM (top dose mostly 45.8 µM), without a hit: top-dose activity change, negative = inhibition, usual class: inhibitors. 46,000 compounds, 0.1% hits;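 note: potency is the fitted concentration of half-maximal effect; plate controls were DMSO wells for no effect and tomatine positive control wells for full effect; nearly all actives have a fitted effect of over 65% in size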
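A 3D layer of primary human omental fibroblasts, mesothelial cells, fibronectin and collagen I, grown 48 hr, received SKOV3ip1-GFP cells in serum-free medium plus compounds at 0.36-46 umol/L. After 2 hr RT and 16 hr 37 C, fixed adherent GFP cells were counted; normalized to DMSO and tomatine.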
DRV1 agonist – qHTS for Agonists of Human Resolvin D1 Receptor DRV1; Probable G-protein coupled receptor 32 (Homo sapiens), O75388; CHO-K1 GPR32 beta-arrestin PathHunter luminescence, 90 min; zero percent set by DMSO-only wells; activation, % at 76.9 µM; 48,000 compounds, 2.5% hits;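 active = activation of at least 60% and not above a set upper limit, about 1 call in 100 departs from these limits; inconclusive = activation of 40% to 60%, or above that upper limit; inactive = activation under 40%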; note: 0% is about no effect
Target sequence (O75388 whole entry, looked up): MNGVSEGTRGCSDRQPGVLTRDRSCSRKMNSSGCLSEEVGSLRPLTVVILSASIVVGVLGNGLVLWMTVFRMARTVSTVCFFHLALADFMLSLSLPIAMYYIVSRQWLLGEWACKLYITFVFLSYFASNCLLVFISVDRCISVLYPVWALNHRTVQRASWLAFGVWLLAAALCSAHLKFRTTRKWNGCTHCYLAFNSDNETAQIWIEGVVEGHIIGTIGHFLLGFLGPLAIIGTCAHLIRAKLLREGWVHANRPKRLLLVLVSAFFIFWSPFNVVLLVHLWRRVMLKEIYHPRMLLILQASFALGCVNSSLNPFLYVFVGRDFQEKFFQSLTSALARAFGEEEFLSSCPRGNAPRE
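Luminescent readout of beta-Gal complementation quantifies ligand-induced beta-arrestin association with GPR32 in CHO-K1 cells; 90 min compound incubation at 37 °C, detection 1 h at room temperature.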
* hit, by the source's call; i = inactive; ? = inconclusive; . = not tested or not shown; [ ] = dose if it differs, or a comment. Unless noted, calls come from the whole dose curve; as a rule, active = well fitted curve in the direction sought with a large enough effect; inconclusive = small, poorly fitted or top-dose-only effect, or another doubt; inactive = no such curve, though single readings can be large; an effect the other way counts as inactive or inconclusive.

SMILES	FH mod	GALC G270D act	OvCa metastasis	DRV1 agonist
O=C(Nc1nnc(S(=O)(=O)N2CCCCCC2)s1)c1ccccc1	-5%	i	0%	31
Cc1cc(-n2c(C)nc3ccccc3c2=O)ccc1NC(=O)c1ccccc1[N+](=O)[O-]	2%	i	-9%	94*
CCOc1ccc(-c2cn3c(n2)sc2cc(C(=O)NCCCN4CCCCCC4)ccc23)cc1	?	i	?	4
O=C(CCNS(=O)(=O)c1ccc2c(c1)CCN2C(=O)C1CC1)N1CCN(c2ccc(F)cc2)CC1	-8%	i	-3%	69*
C=C1C(=O)OC2/C=C(\C)CC/C=C(\C=O)C(OC)C(OC(=O)C(C)CC)C12 (configuration not stated)	0%[53.3 µM]	.	.	.
CSc1ccc(C(=O)N[C@@H]2CCCC[C@@H]2NC(=O)CNC(=O)c2cc(C(F)(F)F)ccc2NC(=O)NC(C)C)cc1	-2%	.	.	.
CCn1ccc2c(OCC(=O)NCc3ccc(F)cc3)cccc2c1=O	-8%	i	11%	23
CCc1ccccc1Nc1ncnc2c1cnn2-c1ccc(C)cc1C	-16%	i	5%	?
CC(C)C[C@@H]1NC(=O)[C@@H](Cc2ccccc2)NC(=O)C(CCCCCC(=O)C2CO2)NC(=O)[C@@H]2CCCCN2C1=O (some centres not stated)	5%[53.3 µM]	.	.	.
O=C(CSc1ncc(CO)n1Cc1ccccc1)Nc1ccc(C(F)(F)F)cc1	-24%	i	i	118*
Cc1ccc(S(=O)(=O)NCCc2csc3nc(-c4ccccc4F)nn23)cc1C	-1%	i	1%	105*
CC1CC(=O)C2=C(O1)OC1(C)CCC3C(C)(C)C=CC(=O)C3(C)C1C2 (configuration not stated)	-10%[53.3 µM]	.	.	.
Nc1c(C(=O)NCc2ccc3c(c2)OCO3)nnn1CC(=O)Nc1ccc(Br)cc1	-3%	i	1%	61*
CCCOc1ccccc1C(=O)N1CCC(c2nc3ccccc3s2)CC1	-19%	i	-2%	104*
Cc1ccc(NC(=O)CC2Oc3ccc(C)cc3NC2=O)c(C)c1 (configuration not stated)	-3%	i	-11%	0
CCc1ccc2[nH]cc(S(=O)(=O)c3ccc(C(C)C)cc3)c(=O)c2c1	10%	i	-3%	65*
Cc1ccc(C(=O)Nc2ccc(CN3CCN(C)CC3)c(C(F)(F)F)c2)cc1C#Cc1cnc2[nH]ncc2c1	-4%	.	.	.
NC(=O)[C@H](Cc1ccccc1)NC(=O)[C@H](CCCN=C(N)N)NC(=O)C12CC3CC(CC(C3)C1)C2	5%[13.5 µM]	.	.	.
Cc1c(-c2ccc(Cl)cc2)c(=O)oc2c(CN3CCCC3)c(O)ccc12	-11%	40µM*	i	5
CCN(CC)c1cc(C)c2cc(NC(=O)c3ccc(F)cc3Cl)ccc2n1	-19%	i	?	18
COc1c(C)c(OCC(O)C(C)(C)O)cc2c1COC2=O (configuration not stated)	9%	.	.	.
CC(=O)c1ccc2c(c1)C(O)C(C(C)(C)O)O2 (configuration not stated)	4%	.	.	.
COc1ccc(NC(=O)CSc2nc(-c3ccco3)cc(C(F)(F)F)n2)cc1	3%	i	-3%	95*
COc1ccc(C(=O)NCC(c2cccs2)S(=O)(=O)c2cccs2)cc1 (configuration not stated)	-1%	i	-9%	83*
CCCCCC=CCC=CCCCCCCCC(=O)OCC	-13%[53.3 µM]	i	.	63*
CC(O)(C(=O)O)C1CCC2(C)C1CCC1(C)C2CCC2C3(C)CCC(O)C(C)(COC4OC(CO)C(O)C(O)C4O)C3CCC21C (configuration not stated)	0%[20.6 µM]	.	.	.
Cc1ccc(-c2csc(=Nc3ccccc3)n2CCCO)cc1	-20%	i	4%	86*
Cc1ccc(CSc2nc3ccc(NC(=O)COc4ccc(F)cc4)cc3s2)cc1	2%	i	4%	88*

Source: PubChem
